Experimental data from PubChem BioAssay (NCI).
Compounds without any hit were thinned out: in the full panel of roughly 79,000, 15% have a hit. Activity calls are given as the source filed them. Cut-off read from the data, not from the text of the source: active = growth inhibition above about 70%; inactive = the rest.

Tests used:
[1] = NCI Yeast Anticancer Drug Screen. Data for the rad52 strain (AID 147);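 note: 0% = growth of vehicle-treated control cultures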; conditions: S. cerevisiae rad52 mutant growth inhibition, active compounds read high
How it was run: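 Here a repair-compromised yeast strain receives each compound; its growth is then quantified and normalised to vehicle-only controls.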

[2] = NCI Yeast Anticancer Drug Screen. Data for the wt1 strain (AID 149);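 note: 0% = growth of vehicle-treated wt1 cultures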; conditions: S. cerevisiae wt1 strain (SPY 50644) growth inhibition, active compounds read high
How it was run: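 Growth inhibition read against vehicle controls after compound exposure of the wt1 yeast strain.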

[3] = NCI Yeast Anticancer Drug Screen. Data for the rad50EPP+ strain (AID 151);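 note: 0% = growth of vehicle-treated control cultures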; conditions: S. cerevisiae rad50 mutant strain, active compounds read high
How it was run: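 Read-out is yeast growth inhibition relative to vehicle; cells used were the rad50EPP+ strain.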

[4] = NCI Yeast Anticancer Drug Screen. Data for the mgt1 strain (AID 153); conditions: S. cerevisiae mgt1 mutant growth inhibition, active compounds read high
How it was run: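 Measured: inhibition of mgt1 yeast growth by compound, normalized to vehicle-treated cultures.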

[5] = NCI Yeast Anticancer Drug Screen. Data for the rad50 strain (AID 155);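 note: 0% = growth of vehicle-only cultures of the same strain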; conditions: S. cerevisiae rad50 strain growth inhibition, active compounds read high
How it was run: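 Readout: growth inhibition relative to vehicle-treated cultures. Compound exposure was carried out in a genetically defined yeast strain deficient in DNA damage repair.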

[6] = NCI Yeast Anticancer Drug Screen. Data for the mec2-1 strain (AID 157); conditions: S. cerevisiae mec2-1 strain, active compounds read high
How it was run: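 Using mec2-1 yeast: add compound, measure growth, express inhibition versus vehicle-treated cultures.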

[7] = NCI Yeast Anticancer Drug Screen. Data for the rad14 strain (AID 159);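 note: 0% = growth of vehicle-treated control cultures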; conditions: S. cerevisiae rad14 strain growth inhibition, active compounds read high
How it was run: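 Growth inhibition vs vehicle controls; genetically altered yeast strain (DNA damage repair defect) treated with test compounds.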

[8] = NCI Yeast Anticancer Drug Screen. Data for the sgs1 mgt1 strain (AID 161);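 note: 0% = growth of cultures given vehicle only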; conditions: S. cerevisiae sgs1 mgt1 strain, active compounds read high
How it was run: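 Growth of a repair-deficient yeast mutant was monitored after compound treatment and expressed as inhibition relative to vehicle-treated cultures.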

[9] = NCI Yeast Anticancer Drug Screen. Data for the CLN2oe strain (AID 163);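 note: 0% = growth of vehicle-only control cultures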; conditions: S. cerevisiae CLN2oe strain, active compounds read high
How it was run: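 Whole-cell yeast growth assay. A strain engineered for altered cell-cycle control received compound, and inhibition relative to vehicle-treated cultures was recorded.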

[10] = NCI Yeast Anticancer Drug Screen. Data for the cln2 rad14 strain (AID 165);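 note: 0% = growth equal to vehicle treated cultures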; conditions: S. cerevisiae cln2 rad14 strain, active compounds read high
How it was run: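 Yeast strain cln2 rad14, bearing defects in cell cycle control and DNA repair, serves as the test system; values reflect growth inhibition compared with vehicle.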

[11] = NCI Yeast Anticancer Drug Screen. Data for the bub3 strain (AID 167); conditions: S. cerevisiae bub3 mutant strain, active compounds read high
How it was run: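 Readout: yeast growth inhibition, expressed relative to vehicle-only wells. The test organism is a mutant strain from a panel with lesions in DNA repair or checkpoint genes.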

[12] = NCI Yeast Anticancer Drug Screen. Data for the wt2 strain (AID 169);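 note: 0% = growth of vehicle-treated yeast cultures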; conditions: S. cerevisiae wt2 strain growth inhibition, active compounds read high
How it was run: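 Treated yeast vs. vehicle-treated yeast: growth inhibition determined.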

[13] = NCI Yeast Anticancer Drug Screen. Data for the mlh1 strain (AID 171);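 note: 0% = growth of vehicle-treated control cultures of the same strain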; conditions: S. cerevisiae mlh1 strain growth inhibition, active compounds read high
How it was run: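 A yeast strain with a defined genetic lesion serves as the test organism. Cultures receive compound or vehicle, and growth is measured.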

[14] = NCI Yeast Anticancer Drug Screen. Data for the sgs1 strain (AID 173);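 note: 0% = growth of vehicle-only control cultures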; conditions: S. cerevisiae sgs1 mutant, active compounds read high
How it was run: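 A genetically defined yeast mutant is incubated with the test compound, and its growth is compared to that of the same strain given vehicle.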

[15] = NCI Yeast Anticancer Drug Screen. Data for the mlh1 rad18 strain (AID 175); conditions: S. cerevisiae mlh1 rad18 strain growth inhibition, active compounds read high
How it was run: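 Steps: expose repair-defective yeast to compound; measure growth; express inhibition against vehicle-treated controls.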

[16] = NCI Yeast Anticancer Drug Screen. Data for the rad18 strain (AID 177); conditions: S. cerevisiae rad18 mutant growth inhibition, active compounds read high
How it was run: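 Measured value is growth inhibition of a yeast strain bearing a DNA repair alteration, referenced to vehicle-treated cells.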

[17] = at 5.0 µM (retest, dose inferred, filed as 0.5)
[18] = at 50.0 µM (retest, dose inferred, filed as 5.0)

Measured: growth inhibition

CCC(C)(C)c1ccc(Oc2cccc(C(=O)O)c2)cc1
inactive: [1]; at 1.2 µM -2% | [1]; at 3.7 µM -1% | [1]; at 11.0 µM 17% | [1]; at 33.0 µM 59% | [1]; at 100.0 µM 68% | [2]; at 1.2 µM -1% | [2]; at 3.7 µM -3% | [2]; at 11.0 µM 12% | [2]; at 33.0 µM 49% | [2]; at 100.0 µM 59% | [3]; at 1.2 µM 8% | [3]; at 3.7 µM 18% | [3]; at 11.0 µM 25% | [3]; at 33.0 µM 42% | [3]; at 100.0 µM 56% | [4]; at 1.2 µM -4% | [4]; at 3.7 µM -6% | [4]; at 11.0 µM 2% | [4]; at 33.0 µM 52% | [5]; at 1.2 µM 2% | [5]; at 3.7 µM -1% | [5]; [17] -2% | [5]; at 11.0 µM 25% | [5]; at 33.0 µM 55% | [5]; [18] 44% | [6]; at 1.2 µM -1% | [6]; at 3.7 µM 2% | [6]; [17] 19% | [6]; at 11.0 µM 25% | [6]; [18] 48% | [7]; at 1.2 µM -6% | [7]; at 3.7 µM -14% | [7]; at 11.0 µM 2% | [7]; at 33.0 µM 54% | [8]; [17] -1% | [8]; [18] 9% | [8]; at 50.0 µM 58.2% | [9]; at 1.2 µM -4% | [9]; at 3.7 µM -4% | [9]; at 11.0 µM 24% | [10]; [17] -27% | [10]; [18] 30% | [11]; at 1.2 µM -8% | [11]; at 3.7 µM -2% | [11]; [17] -17% | [11]; at 11.0 µM 23% | [11]; at 33.0 µM 68% | [11]; [18] 32% | [12]; at 1.2 µM -4% | [12]; at 3.7 µM -4% | [12]; at 11.0 µM 7% | [12]; at 33.0 µM 46% | [12]; at 100.0 µM 62% | [13]; at 1.2 µM 1% | [13]; at 3.7 µM -1% | [13]; at 11.0 µM 14% | [13]; at 33.0 µM 31% | [14]; at 1.2 µM 6% | [14]; at 3.7 µM 10% | [14]; at 11.0 µM 28% | [14]; at 33.0 µM 54% | [14]; at 100.0 µM 68% | [15]; [17] 10% | [15]; [18] 36% | [16]; at 1.2 µM 8% | [16]; at 3.7 µM 3% | [16]; at 11.0 µM 17% | [16]; at 33.0 µM 49% | [16]; at 100.0 µM 69%
active: [4]; at 100.0 µM 92% | [5]; at 50.0 µM 72.1% | [5]; at 100.0 µM 71% | [6]; at 33.0 µM 70% | [6]; at 50.0 µM 78.8% | [6]; at 100.0 µM 96% | [7]; at 100.0 µM 72% | [9]; at 33.0 µM 84% | [9]; at 100.0 µM 84% | [10]; at 50.0 µM 88% | [11]; at 50.0 µM 71.8% | [11]; at 100.0 µM 84% | [13]; at 100.0 µM 96% | [15]; at 50.0 µM 86.7%

COc1ccc(/C=C2\NC(=S)N(/C=C3\C(=O)Oc4ccccc4C3=O)C2=O)cc1
inactive: [1]; at 1.2 µM -1% | [1]; at 3.7 µM -1% | [1]; at 11.0 µM 3% | [1]; at 33.0 µM 5% | [1]; at 100.0 µM 21% | [2]; at 1.2 µM 1% | [2]; at 3.7 µM 1% | [2]; at 11.0 µM 1% | [2]; at 33.0 µM 4% | [2]; at 100.0 µM 15% | [3]; at 1.2 µM -2% | [3]; at 3.7 µM -3% | [3]; at 11.0 µM -1% | [3]; at 33.0 µM -1% | [3]; at 100.0 µM -2% | [4]; at 1.2 µM -5% | [4]; at 3.7 µM -5% | [4]; at 11.0 µM -3% | [4]; at 33.0 µM -8% | [4]; at 100.0 µM 28% | [5]; at 1.2 µM -4% | [5]; at 3.7 µM 4% | [5]; [17] 3% | [5]; at 11.0 µM -17% | [5]; at 33.0 µM 5% | [5]; [18] 24% | [5]; at 100.0 µM 20% | [6]; at 1.2 µM 0% | [6]; at 3.7 µM 1% | [6]; [17] -1% | [6]; at 11.0 µM 3% | [6]; at 33.0 µM 15% | [6]; [18] 1% | [6]; at 50.0 µM 56.2% | [6]; at 100.0 µM 24% | [7]; at 1.2 µM 1% | [7]; at 3.7 µM 0% | [7]; at 11.0 µM 2% | [7]; at 33.0 µM 7% | [7]; at 100.0 µM 21% | [8]; [17] 0% | [8]; [18] 8% | [9]; at 1.2 µM -6% | [9]; at 3.7 µM -6% | [9]; at 11.0 µM -9% | [9]; at 33.0 µM 11% | [9]; at 100.0 µM 34% | [10]; [17] 41% | [10]; [18] 26% | [11]; at 1.2 µM -3% | [11]; at 3.7 µM -2% | [11]; [17] -5% | [11]; at 11.0 µM -2% | [11]; at 33.0 µM 4% | [11]; [18] 4% | [11]; at 100.0 µM 15% | [12]; at 1.2 µM -6% | [12]; at 3.7 µM -1% | [12]; at 11.0 µM -1% | [12]; at 33.0 µM 5% | [12]; at 100.0 µM 27% | [13]; at 1.2 µM -1% | [13]; at 3.7 µM 1% | [13]; at 11.0 µM 1% | [13]; at 33.0 µM 9% | [13]; at 100.0 µM 25% | [14]; at 1.2 µM 0% | [14]; at 3.7 µM 2% | [14]; at 11.0 µM 2% | [14]; at 33.0 µM 20% | [14]; at 100.0 µM 35% | [15]; [17] 4% | [15]; [18] 2% | [16]; at 1.2 µM -3% | [16]; at 3.7 µM -1% | [16]; at 11.0 µM 1% | [16]; at 33.0 µM 5% | [16]; at 100.0 µM 14%
active: [5]; at 50.0 µM 70.2% | [8]; at 50.0 µM 84.2% | [10]; at 50.0 µM 89.2% | [11]; at 50.0 µM 79.2% | [15]; at 50.0 µM 72.8%
